# Screening data (PubChem)
# SMN2 splice enh – qHTS Assay for Enhancers of SMN2 Splice Variant Expression; HEK293 SMN2-luciferase splicing reporter, luminescence, 30-36 h; Potency, µM (series often up to 46.1 µM), for inactives: top-dose activity change, positive = activation, usual class: activators; 210,000 compounds, 2.8% hits; AID 1458, 2008; further: % of control where 0% means no effect; nearly all actives have a fitted effect of over 55% in size
#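 HEK293 cells carry an SMN2 […]–luciferase reporter in which exon 7 inclusion puts luciferase in frame. Cells were plated 10-12 h before compound addition, then incubated 30-36 h at 37C. ONE-Glo luminescence was read; sodium butyrate at 4.5 mM final served as control.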
# NPC1 prom act – qHTS Assay for NPC1 Promoter Activators; Huh7 NPC1 promoter luciferase reporter, 24 h; Potency, µM (series often up to 9.22 µM), without a hit: top-dose activation, actives largely listed as activators; 320,000 compounds, 2.4% hits; AID 485313, 2010; further: % of control where 0% means no effect; nearly all actives have a fitted effect of over 60% in size
#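 Luminescence read-out of NPC1 promoter-driven luciferase in stably transfected Huh7 cells; compounds delivered in DMSO and left 24 h at 37C, 5% CO2, qHTS titration format.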
# KinaseGlo FLuc – Counterscreen for Luciferase (Kinase-Glo TM) Inhibition; Luciferin 4-monooxygenase (Photuris pensylvanica), Q27757; Kinase-Glo luciferase, ATP luminescence, 8 min; Potency, µM (doses to about 38.3 µM), without a hit: at the top dose activity change, negative = inhibition, most hits filed as inhibitors; 200,000 compounds, 0.28% hits; AID 1379, 2008; further: on the % scale 0 is the no-effect control and ±100 the full control effect; nearly all actives have a fitted effect of over 60% in size
#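 Substrate mix (final 50 mM imidazole pH 7.2, 50 mM KCl, 7 mM MgCl2, 10 uM ATP, 0.01% Tween 20, 0.05% BSA) plus pin-tool compound, then Kinase-Glo detection mix; 8 min ambient, luminescence read.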
# Rab9 promoter act – qHTS Assay for Rab9 Promoter Activators | Huh7 Rab9 promoter-luciferase reporter, luminescence, 24 h | Potency, µM (titrated, usually from 9.22 µM), inactives show top-dose activation, negative = inhibition, hits mostly activators | 320,000 compounds, 2.8% hits; further: % of control where 0% means no effect; nearly all actives have a fitted effect of over 60% in size
#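 Measured in stably transfected Huh7 cells bearing a Rab9 promoter–luciferase construct: 24 h compound treatment at 37 °C, followed by luminescence detection.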
# FLuc modulator – qHTS profiling assay for firefly luciferase inhibitor/activator using purifed enzyme and Km concentrations of substrates (counterscreen for miR-21 project) | Luciferin 4-monooxygenase (Photinus pyralis), P08659 | purified FLuc, Km substrates, luminescence inhibition | Potency, µM (titrated, usually from 57.5 µM), inactives show at the highest dose activity change, negative = inhibition, hits mostly inhibitors | 360,000 compounds, 6.9% hits | AID 588342, 2011;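 further: plate controls were vehicle for no effect and reference inhibitor for full effect; nearly all actives have a fitted effect of over 55% in size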
# Target sequence (P08659 whole entry, looked up): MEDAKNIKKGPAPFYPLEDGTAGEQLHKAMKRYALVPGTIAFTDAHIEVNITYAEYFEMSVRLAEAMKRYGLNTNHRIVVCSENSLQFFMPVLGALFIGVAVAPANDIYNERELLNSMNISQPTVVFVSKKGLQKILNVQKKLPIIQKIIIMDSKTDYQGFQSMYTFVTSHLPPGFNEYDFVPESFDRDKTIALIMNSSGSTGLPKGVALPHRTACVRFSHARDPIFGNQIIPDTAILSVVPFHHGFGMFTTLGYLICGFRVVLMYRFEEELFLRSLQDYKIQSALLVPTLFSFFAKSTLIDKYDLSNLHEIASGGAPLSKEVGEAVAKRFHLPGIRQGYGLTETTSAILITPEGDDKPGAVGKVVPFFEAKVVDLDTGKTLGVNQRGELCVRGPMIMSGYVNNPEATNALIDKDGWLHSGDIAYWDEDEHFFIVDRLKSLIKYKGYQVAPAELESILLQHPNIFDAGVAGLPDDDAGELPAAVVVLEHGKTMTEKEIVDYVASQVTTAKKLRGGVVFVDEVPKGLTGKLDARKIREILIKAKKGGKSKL
#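 Purified P. pyralis luciferase (10nM final) with 10uM D-luciferin and 10uM ATP (Km levels) in 50mM Tris acetate pH 7.5, 10mM Mg acetate, 0.01% Tween-20, 0.05% BSA; qHTS 6-point titration, ~60 µM downward; luminescence read.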
# ELG1 genotox – qHTS screen for small molecules that induce genotoxicity in human embryonic kidney (HEK293T) cells expressing luciferase-tagged ELG1. HEK293T ELG1-luciferase reporter, luminescence, 16 h. Potency, µM (highest dose often 46 µM), inactives show top-dose activity change, positive = activation, hits mostly activators. 330,000 compounds, 1.3% hits. AID 504466, 2011; further: % of control where 0% means no effect; nearly all actives have a fitted effect of over 60% in size
#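 Quantitative HTS format in 1536-well plates. HEK293T ELG1-luciferase reporter cells receive test compound and are incubated 16 hr at 37 °C, 5% CO2; ONE-Glo added, 30 min room temperature, then luminescence read.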
# * marks the source's active call; other numbers are inactive results; ? = inconclusive; . = no result given; [ ] = dose if it differs, or a comment. Shown are actives, neighbours in structure and some others; about 7.3% of the full set was active somewhere. The call rests on the fitted dose curve; in most records, active means well fitted curve in the direction sought with a large enough effect; inconclusive means small, poorly fitted or top-dose-only effect, or another doubt; inactive means no such curve, though single readings can be large; an effect the other way counts as inactive or inconclusive. Potency means the concentration at half of the fitted maximal effect.
SMILES,SMN2 splice enh,NPC1 prom act,KinaseGlo FLuc,Rab9 promoter act,FLuc modulator,ELG1 genotox
Cc1ccc(OCc2cc(C(=O)N3CCC(c4ccccc4Cl)C3)no2)cc1C (stereo unspecified),.,?,.,?,27µM*,?
C=C(C)CSc1nncn1/N=C/c1ccc(OC)cc1,?,?,0%,4µM*,12µM*,?
CCOC(=O)N1CCc2c(sc(NCc3sccc3C)c2C(=O)Nc2ccc(OC)cc2OC)C1,.,.,.,.,11µM*,.
Cc1cccc(N2CCN(C(=O)COc3cc4oc(=O)cc(C)c4cc3Cl)CC2)c1C,.,0%,.,0%,-1%,0%[9.26 µM]
O=S(=O)(Cc1ccc(Cl)cc1)N1CCN(Cc2ccccc2)CC1,0%,-9%,4%,2%,4%,1%
O=c1c(F)cn(C2CCCO2)c(=O)n1Cc1c(Cl)cccc1Cl (stereo unspecified),1%,1%,-2%,-1%,3%,4%
CCOC(=O)C1=C(CC)Nc2ccccc2N=C1NC(=O)Cn1cnc2ccccc2c1=O,7%,-1%,0%,-9%,-1%,1%
COc1cc(C)ccc1OCCOc1c(C)cccc1Cl,-11%,17%,-5%,?,27µM*,14%
CC(C)(C)c1ccc(-c2nc(O)c(CC(=O)O)s2)cc1,.,-2%,.,17%,1.9µM*,3%
Cc1ccc(-c2nnc(-c3ccccc3Br)o2)cc1,.,4µM*,.,4µM*,0.76µM*,?
Cc1cc(C)cc(NC(=S)N(Cc2cccc(Br)c2)CC2CCC(C(=O)O)CC2)c1 (stereo unspecified),-27%,0%,4%,-6%,-20%,-1%
COc1ccc(CSc2nnc(Cc3sc(-c4ccccc4)nc3-c3ccccc3)o2)cc1,-19%,-3%,0%,-3%,-1%,-3%
CCOC(=O)c1ccc(NC(=O)Oc2cc(C)c(Cl)cc2C(C)C)cc1,.,2%,.,4.5µM*,-9%,5%
Cc1nc2ccc(S(=O)(=O)Nc3cc(-c4nc5cccnc5s4)ccc3C)cc2s1,16µM*,-5%,0%,2%,19µM*,?
COC(=O)c1ccc(C(NC(=O)OCc2ccccc2)/C(F)=C/[C@@H](C)C(=O)Nc2ccc(OC)cc2)cc1 (stereo partly specified),-11%,.,-1%,.,.,.
CC1CC(C)CN(C(=O)Nc2ccc(Br)cc2)C1 (stereo unspecified),11%,-1%,1%,10%,?,0%
CC(C)(C)c1ccc(OCC(=O)NC2CCS(=O)(=O)C2)cc1 (stereo unspecified),22%,1%,-1%,-1%,-1%,-5%
CCOC(=O)N1CCC(NC(=O)C2CCN(S(=O)(=O)N3CCCC3)CC2)CC1,4%,3%,0%,-6%,-1%,0%
O=C(Nc1cccc(Cl)c1)Nc1ccc(Cl)cn1,8%,22%,-3%,26%,-11%,11%
Nc1nc(-c2ccco2)nn1C(=O)c1cccnc1,-5%,1%,-2%,-4%,-2%,0%
C[C@H]1CN=C(Nc2ccccc2)N1CCc1ccc(F)cc1,.,-2%,.,-3%,-1%,1%
COc1ccc2nc(NC(=O)C3CCCO3)sc2c1 (stereo unspecified),.,1.1µM*,-4%,?,9.5µM*,?
Cc1ccc(O)c(NC(=O)c2noc3c2CCc2ccccc2-3)c1,-51%,?,-19%,?,5%,23µM*
CC(C)(C)NC(=O)c1cccc(NC(=O)c2ccc3c(c2)C(=O)N(C(C)(C)C)C3=O)c1,.,0%,.,-4%,11µM*,0%
COc1ccc(CN2C(=O)c3ccccc3C(/C=N\OCc3ccc(C)cc3)C2=O)cc1 (stereo unspecified),-19%,5%,-2%,3%,17µM*,-7%
SMILES,SMN2 splice enh,NPC1 prom act,KinaseGlo FLuc,Rab9 promoter act,FLuc modulator,ELG1 genotox
O=C(COC(=O)c1cc(Br)ccc1O)Nc1ccc2c(c1)OCO2,.,0%,.,-3%,-10%,1%
CC(=O)Nc1ccc2c(c1)nc(C)n2Cc1ccccc1,.,-1%,.,-1%,-2%,2%
Cc1nn(C(C)C(=O)NCC2CCCO2)c(=O)c2c1sc1ccccc12 (stereo unspecified),.,2%,.,-6%,-2%,0%
CC(C)(C)Nc1nc(Cl)nc(Nc2ccccc2)n1,.,?,.,?,7.6µM*,?
CCN(CC)c1ccc(/C=N/NC(=O)c2cnccn2)cc1,20µM*,-9%,-4%,?,12µM*,12µM*
Cc1cccc(OCC(=O)N(Cc2cccs2)C2CCS(=O)(=O)C2)c1C (stereo unspecified),-9%,1%,0%,-4%,-3%,3%
CC(C)S(=O)(=O)c1csc(C(=O)NN)c1-n1cccc1,.,0%,.,-3%,-1%,-1%
COc1ccc(/C=N/NS(=O)(=O)c2ccccc2)cc1OC,.,-3%,.,-4%,-1%,-3%
CC(C)CCN(C(=O)C1CSC2(C)CCC(=O)N12)c1c(N)n(Cc2ccccc2)c(=O)[nH]c1=O (stereo unspecified),.,-4%,.,-8%,1%,-5%
COc1ccc(-c2cn3nc(N4CCCC(C(=O)Nc5cc(C)cc(C)c5)C4)sc3n2)cc1 (stereo unspecified),.,.,.,.,-19%,.
N/C(=N\OC(=O)c1cccc(Br)c1)c1ccccn1,.,3.5µM*,.,4µM*,0.43µM*,?
c1ccc2oc(NC3=NCN(CC4CCCO4)CN3)nc2c1 (stereo unspecified),13µM*,?,-2%,4µM*,17µM*,10µM*
FC(F)(F)c1cc(Cl)c2nnc(-c3cccnc3)n2c1,.,3%,.,6%,1%,3%
O=C(N/N=C/c1cccc(C(F)(F)F)c1)c1ccccc1O,-9%,18%,-2%,15%,6.7µM*,3%
CC(C)c1c(C(=O)N/N=C/c2ccc(Cl)cc2Cl)nnn1-c1nonc1N,.,3%,.,0%,6µM*,5%
